According to PubChem BioAssay (EPA / NIEHS):
Values joined by “and” are separate entries in the source; they are usually repeats but may differ in a detail not shown here. Equal entries are not always repeated. Inconclusive results are not listed. The source holds several records for some structures; these can differ, active in one and inactive in another. Active and inactive are the calls of the source. The calls were made as follows, unless noted: active = hit-call score of the fitted dose curve at least 0.9, where 1 is the maximum; inconclusive = response in the unintended direction; inactive = score below 0.9.

Legend:
[1] = test system: Thyroperoxidase (TPO), gene 445522; assay: CCTE_Simmons_GUA_TPO: CCTE's Guaiacol Assay for Thyroperoxidase (TPO) Inhibition, Simmons Lab (AID 2283750)
Procedure, shortened: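 Porcine thyroid microsomes (25 ug) in 200mM potassium phosphate, preincubated 30 s at 37C with compound (8 concentrations, 5 nM–87.5 uM) and 35mM guaiacol; 1mM H2O2 starts reaction. Absorbance change at 450nm over first 80 s; loss of signal versus DMSO, three replicates.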

[2] = ArunA_CellTiter_hNC: Viability Assessment in the ArunA Biomedical's Oris Neural Crest (hNC) Cell Migration Assay (AID 2283752)
Procedure, shortened: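 hNC cells (H9 ESC-derived), 60,000/well, Matrigel, LIF + bFGF medium; 16 h 37C attachment; 72 h compound in test medium; CellTiter Aqueous One read-out; loss-of-signal vs DMSO baseline.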

[3] = ArunA_CellTiter_hNP: Viability Assessment in the ArunA Biomedical's Oris Neural Crest (hNC) Cell Migration Assay (AID 2283753)
Procedure, shortened: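 Viability read with CellTiter 96 Aqueous One after 72 h chemical exposure of human hNP1 neuroprogenitors, which were plated on Matrigel in LIF/bFGF medium 16 h beforehand. Endpoint fitted in positive direction relative to DMSO.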

[4] = ArunA_Migration_hNP: ArunA Biomedical's Oris Neuroprogenitor (hNP) Cell Migration Assay (AID 2283754)
Procedure, shortened: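 Readout is calcein-AM fluorescence (ex494/em517) of cells migrating into the detection zone, relative to DMSO. hNP1 cells (H9-derived) grown on Matrigel behind stoppers 16 h, then stoppers pulled and chemical applied 72 h; cytochalasin D as control.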

[5] = Tanguay_ZF_120hpf_SWIM_legacy: (Legacy) Oregon State University Tanguay Lab 120 Hour Post-fertilization zebrafish Assay for Swim Bladder Malformation (AID 2283654);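 also: swim bladder malformation in each larva scored yes or no under brightfield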
Procedure, shortened: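 Static waterborne exposure of single dechorionated Tropical 5D zebrafish embryos, 6–120 hpf, 28C, 0.64% DMSO final. Read-out: swim bladder malformation, present/absent, relative to DMSO negative control; trimethyltin chloride 5uM served as positive control.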

[6] = Tanguay_ZF_120hpf_TRUN_legacy: (Legacy) Oregon State University Tanguay Lab 120 Hour Post-fertilization zebrafish Assay for Truncated Body (AID 2283655)
Procedure, shortened: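 5D wild-type larvae; pronase dechorionation; static exposure 6→120 hpf, 28C; DMSO 0.64% final; 5uM trimethyltin chloride positive control. Readout: presence/absence of truncated body, analyzed relative to DMSO.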

[7] = Tanguay_ZF_120hpf_TR_legacy: (Legacy) Oregon State University Tanguay Lab 120 Hour Post-fertilization zebrafish Assay for Touch Response (AID 2283667)
Procedure, shortened: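 Readout is presence or absence of touch response in 120 hpf zebrafish larvae, assessed by brightfield observation after continuous static exposure at 28C. Final vehicle was 0.64% (vol/vol) DMSO.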

[8] = STM_H9_OrnithineISnorm_perc: Stemina devTOX quickPredict H9 human embryonic stem cell (hESC)-based Assay for Ornithine (ORN) Metabolite Biomarker, Normalized (AID 2283712; active = hit-call score of the fitted dose curve at least 0.9, where 1 is the maximum; inactive = score below 0.9;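 also: ornithine released into spent medium during last day measured by mass spectrometry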)
Procedure, shortened: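 UPLC-HRMS readout: endogenous ornithine EIC area / 13C-ORN internal standard, then % of 0.1% DMSO median. H9 hESCs (pluripotent), 72h exposure, re-dosed with fresh media q24h; last 24-h spent media, deproteinized in 40% acetonitrile.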

[9] = STM_H9_CystineISnorm_perc: Stemina devTOX quickPredict H9 human embryonic stem cell (hESC)-based Assay for Cystine (CYSS) Metabolite Biomarker, Normalized (AID 2283713; active = hit-call score of the fitted dose curve at least 0.9, where 1 is the maximum; inactive = score below 0.9)
Procedure, shortened: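 UPLC-HRMS read-out: endogenous cystine peak area in spent medium, normalized to isotope-labeled internal standard and to median of 0.1% DMSO controls. Pluripotent H9 cells, 72h exposure, daily medium/compound replenishment; medium from last 24h sampled.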

[10] = Tanguay_ZF_120hpf_ActivityScore_legacy: (Legacy) Oregon State University Tanguay Lab 120 Hour Post-fertilization zebrafish Assay Score for Activity (AID 2283742);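 as to AC50: dechorionated Tropical 5D wild-type zebrafish embryos held singly per well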
Procedure, shortened: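 In this whole-embryo screen, dechorionated zebrafish were exposed from 6 hpf until 120 hpf at 28C under a 0.64% DMSO vehicle. Developmental malformations and death were recorded by brightfield microscopy as binary endpoints.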

[11] = CCTE_Padilla_ZF_144hpf_TERATOSCORE: (Legacy) CCTE's 144 Hour Post-fertilization zebrafish Assay Teratoscore, Padilla Lab (AID 2283679; active = hit-call score of the fitted dose curve at least 0.9, where 1 is the maximum; inactive = score below 0.9;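 as to AC50: zebrafish embryos with chorions exposed by immersion from 6-8 hpf to 5 dpf with daily renewal; teratogenicity score from eye scoring of death hatching and malformations at 144 hpf; higher score means more developmental defects relative to DMSO baseline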)
Procedure, shortened: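 Larvae scored by eye at 144 hpf for death, hatching and malformations after a day in clean Hanks'. Before that, daily-renewed exposure at 80 uM (0.4% DMSO, 26C) from roughly 6-8 hpf through 5 dpf, 4 embryos per chemical.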

[12] = STM_H9_OrnCyssISnorm_ratio: Stemina devTOX quickPredict H9 human embryonic stem cell (hESC)-based Assay for Ornithine (ORN):Cystine (CYSS) Ratio (AID 2283714)
Procedure, shortened: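 H9 hESC, 72h, q24h re-dose; last-day media → acetonitrile deproteinization → UPLC-HRMS. ORN:CYSS ratio from isotope-normalized EIC areas, vs 0.1% DMSO; MTX references on each plate.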

[13] = Tanguay_ZF_120hpf_NC_legacy: (Legacy) Oregon State University Tanguay Lab 120 Hour Post-fertilization zebrafish Assay for Notochord and Tail Malformation (AID 2283656)
Procedure, shortened: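 Binary notochord-distortion calls, made by brightfield inspection, form the read-out; activity is fitted in the positive direction against DMSO. Exposure ran statically from 6 to 120 hpf at 28C with 0.64% DMSO.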

[14] = CEETOX_H295R_MTT_cell_viability: Viability Assessment in the CeeTox HT-H295R MTT Assay (AID 2283718; active = hit-call score of the fitted dose curve at least 0.9, where 1 is the maximum; inactive = score below 0.9;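 as to AC50: curve fitted both ways so AC50 may mark viability loss or gain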)
Procedure, shortened: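 H295R cells prestimulated 48 h with 10 uM forskolin, then exposed 48 h to test chemical (0.1% DMSO final). Viability by MTT (0.5 mg/ml, 4 h, 37 C), absorbance 570/650 nm; percent change versus DMSO, bidirectional fit.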

[15] = test system: Thyroperoxidase (TPO), gene 54314; assay: CCTE_Simmons_AUR_rTPO: CCTE's Amplex UltraRed Assay for Thyroperoxidase (TPO) Inhibition, Simmons Lab (AID 2283662);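 also: potency for loss of signal meaning inhibition of peroxidase activity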
Procedure, shortened: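 Rat thyroid microsomes (5 ug protein) with 25 uM Amplex UltraRed and 300 uM H2O2 in 200 mM phosphate buffer, 30 min at 37C in dark; fluorescence 544/590 nm. Eight concentrations, 5 nM–87.5 uM final, 0.5% DMSO, triplicate biological replicates.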

[16] = CCTE_Simmons_CellTiterGLO_HEK293T: Viability Assessment in CCTE's Assays for Thyroperoxidase (TPO) Inhibition, Simmons Lab (AID 2283665);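 as to AC50: cells exposed to compound for 24 h before readout; actives reduce ATP signal below DMSO vehicle meaning cytotoxicity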
Procedure, shortened: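 Luminescent ATP readout (CellTiter-Glo, 20 min at room temperature) after 24 hr exposure of HEK293T cells to 5 nM–87.5 uM final compound; signal loss relative to DMSO vehicle indicated cytotoxicity; dichlone titrated as positive control.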

Measured: AC50

CC(C)NCC(O)c1ccc(O)c(O)c1 (stereo not drawn)
active: [1] 7.79 µM

Nc1nc(Cl)nc2c1ncn2[C@H]1C[C@H](O)[C@@H](CO)O1
inactive: [2]
active: [2] 0.354 µM | [3] 0.345 µM | [4] 289 nM and 52.1 nM

CCCCCCCCCCCCCCCCO
inactive: [5] | [6] | [7] | [8] | [9] | [10]

O=[Si]=O
inactive: [5] | [6] | [7] | [11] | [10]

CC(=O)S[C@H](C(=O)N[C@H]1Cc2ccccc2[C@H]2CCC[C@@H](C(=O)O)N2C1=O)C(C)C
inactive: [5] | [6] | [7] | [8] | [9] | [10]

C=CCCCCCCCCCCCC
inactive: [5] | [6] | [7] | [11] | [10]

CCCCCCC(C=O)=Cc1ccccc1
active: [11] 13.9 µM
inactive: [5] | [6] | [7] | [10]

CCCC[C@H]1CN(CC2CCOCC2)C(=O)OC12CCN(C1(C)CCN(C(=O)c3c(C)ncnc3C)CC1)CC2
inactive: [5] | [6] | [7] | [11] | [8] | [9] | [12] | [10]

NC=O
inactive: [5] | [6] | [7] | [11] | [10]

CC(=O)O
inactive: [5] | [6] | [7] | [11] | [10]

C=CCc1ccc(OC)c(OC)c1
active: [14] 0.102 µM
inactive: [5] | [6] | [13] | [10]

C/C=C/c1ccc(OC)cc1
active: [15] 28.4 µM
inactive: [5] | [6] | [16] | [10]

CCc1cc(C2=C(C(=O)O)N(c3ccccc3C(F)(F)F)S(=O)(=O)c3ccccc32)cc2c1OCO2
inactive: [5] | [6] | [7] | [11] | [8] | [9] | [12] | [10]

CS(=O)(=O)c1ccc([C@@H](C[C@H]2CCC(=O)C2)C(=O)Nc2cnccn2)cc1Cl
inactive: [5] | [6] | [7] | [11] | [10]

CSc1ccc(Oc2ccc(S(N)(=O)=O)cc2CN(C)C)cc1C
inactive: [5] | [6]
active: [7] 50.9 µM | [10] 22.8 µM

Cc1ccc(C(C)(C)C)c(O)c1
inactive: [5] | [6] | [7] | [8] | [9] | [10]
active: [15] 30 µM | [16] 22.3 µM | [11] 92.9 µM | [12] 15 µM

O=C1O[C@H]([C@H](O)CO)C(O)=C1O
active: [15] 43.8 µM
inactive: [5] | [6] | [16] | [7] | [11] | [10]

CC(=O)CC(c1ccccc1)c1c(O)c2ccccc2oc1=O (stereo not drawn)
inactive: [5] | [6] | [7] | [8] | [9] | [10]
active: [11] 39.6 µM

CC(C)OC(=O)C(C)(C)Oc1ccc(C(=O)c2ccc(Cl)cc2)cc1
active: [11] 1.78 µM
inactive: [5] | [6] | [7] | [8] | [9] | [10]

Oc1ccccc1O
inactive: [5] | [6] | [7] | [14] | [10]
active: [15] 0.84 µM | [16] 34.4 µM | [11] 60.1 µM

O=C(Oc1ccccc1)c1cccc(C(=O)Oc2ccccc2)c1
inactive: [5] | [6] | [7] | [8] | [9] | [14] | [10]
active: [11] 9.15 µM

CCCCC(CC)COP(=O)(OCC(CC)CCCC)OCC(CC)CCCC (stereo not drawn)
inactive: [5] | [6] | [7] | [8] | [9] | [12] | [10] | [3] | [4]

Cc1cc(SC2=C(O)C[C@@](CCc3ccc(N)cc3)(C(C)C)OC2=O)c(C(C)(C)C)cc1CO
active: [15] 0.738 µM | [16] 3.9 µM | [11] 16.4 µM
inactive: [5] | [6] | [7] | [10]

O=C1OC(c2ccc(O)cc2)(c2ccc(O)cc2)c2ccccc21
active: [15] 2.99 µM | [16] 43.8 µM | [4] 26.9 µM
not listed: [1] | [2] | [3] | [11] | [13]
inactive: all other assays above

NC(=Nc1ccccc1)Nc1ccccc1
active: [10] 0.00546 µM
inactive: [5] | [6] | [7] | [8] | [9] | [14]

O=C1CCCCC1
inactive: [5] | [6] | [7] | [11] | [10]

COc1ccc(OC(F)(F)F)cc1CN[C@H]1CCCN[C@H]1c1ccccc1
active: [11] 56.5 µM | [10] 17.9 µM
inactive: [5] | [6] | [7]

COC(=O)CCCC(=O)OC
active: [11] 62.7 µM
inactive: [5] | [6] | [7] | [10]
